According to PubChem BioAssay:
Active and inactive are the calls of the source. Unless noted, the rule behind the calls is not given here.

Columns and labels:
[1] = anti-His antibody binders, primary screen, artefact control for SMM control protein annotation, biochemical, small-molecule microarray, 635 nm fluorescence (AID 1128); conditions: anti-His Alexa647 antibody binding, higher = more signal;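 note: score merges feature fluorescence with signal-to-noise for each printed compound spot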
[2] = test system: Human papillomavirus type 1a E7 protein (residues 1-88); assay: HPV1a E7 small-molecule binders, primary screen, biochemical, small-molecule microarray, residues 1-88, 635 nm (AID 1129); conditions: small-molecule microarray binding, fluorescence 635 nm; higher = more signal
[3] = target: Focal adhesion kinase 1 (Homo sapiens) (UniProt Q05397); assay: small-molecule microarray binders of FAK, primary screen, biochemical, 635/667 nm fluorescence, BSA, DTT (AID 1130); conditions: PTK2 binding, 635 nm fluorescence, higher = more signal;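 note: composite of spot emission at 667 nm and signal to noise over triplicate slides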
Sequence of Focal adhesion kinase 1 (Homo sapiens) (Q05397 whole entry, looked up): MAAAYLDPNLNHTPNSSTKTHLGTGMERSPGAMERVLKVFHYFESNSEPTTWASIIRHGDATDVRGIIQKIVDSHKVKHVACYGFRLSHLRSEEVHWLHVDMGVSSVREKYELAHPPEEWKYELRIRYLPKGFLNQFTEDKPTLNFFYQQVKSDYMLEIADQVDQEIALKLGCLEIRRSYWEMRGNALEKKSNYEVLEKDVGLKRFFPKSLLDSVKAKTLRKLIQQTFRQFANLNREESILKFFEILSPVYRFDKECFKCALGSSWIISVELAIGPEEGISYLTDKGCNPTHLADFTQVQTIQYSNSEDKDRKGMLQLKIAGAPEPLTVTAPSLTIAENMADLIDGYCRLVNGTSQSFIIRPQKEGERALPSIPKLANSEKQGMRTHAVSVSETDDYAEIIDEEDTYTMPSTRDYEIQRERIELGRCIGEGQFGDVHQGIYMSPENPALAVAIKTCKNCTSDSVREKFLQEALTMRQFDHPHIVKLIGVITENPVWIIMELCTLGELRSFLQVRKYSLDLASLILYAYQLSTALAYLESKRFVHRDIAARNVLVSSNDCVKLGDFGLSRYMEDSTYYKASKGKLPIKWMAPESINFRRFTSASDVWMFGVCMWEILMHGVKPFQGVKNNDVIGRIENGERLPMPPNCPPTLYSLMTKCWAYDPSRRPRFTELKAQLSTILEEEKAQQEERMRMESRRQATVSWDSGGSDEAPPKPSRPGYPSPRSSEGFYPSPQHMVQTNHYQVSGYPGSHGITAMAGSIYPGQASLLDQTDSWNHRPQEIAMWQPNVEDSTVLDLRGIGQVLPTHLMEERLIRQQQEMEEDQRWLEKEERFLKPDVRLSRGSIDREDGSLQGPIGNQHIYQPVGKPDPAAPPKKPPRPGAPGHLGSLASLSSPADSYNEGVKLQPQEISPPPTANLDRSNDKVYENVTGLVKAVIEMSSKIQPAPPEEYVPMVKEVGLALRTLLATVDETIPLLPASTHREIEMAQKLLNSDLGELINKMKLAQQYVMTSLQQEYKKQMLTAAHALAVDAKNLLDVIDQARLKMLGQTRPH

[4] = test system: Fibrinogen (Alexa647-labelled); assay: fibrinogen binders on compound microarrays, profiling panel, artefact control for SMM control-protein annotation, biochemical, small-molecule microarray, 635/667 nm fluorescence (AID 1131); conditions: fibrinogen-A647 binding fluorescence, higher = more signal;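 note: z-score merges 667 nm fluorescence with per-spot signal-to-noise over triplicate slides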
[5] = target: Follistatin (Homo sapiens) (UniProt P19883); assay: follistatin binders on small-molecule microarrays, primary screen, biochemical, small-molecule microarray, 635/667 nm fluorescence (AID 1132); conditions: FST binding, 635 nm fluorescence, higher = more signal
Sequence of Follistatin (Homo sapiens) (P19883 whole entry, looked up): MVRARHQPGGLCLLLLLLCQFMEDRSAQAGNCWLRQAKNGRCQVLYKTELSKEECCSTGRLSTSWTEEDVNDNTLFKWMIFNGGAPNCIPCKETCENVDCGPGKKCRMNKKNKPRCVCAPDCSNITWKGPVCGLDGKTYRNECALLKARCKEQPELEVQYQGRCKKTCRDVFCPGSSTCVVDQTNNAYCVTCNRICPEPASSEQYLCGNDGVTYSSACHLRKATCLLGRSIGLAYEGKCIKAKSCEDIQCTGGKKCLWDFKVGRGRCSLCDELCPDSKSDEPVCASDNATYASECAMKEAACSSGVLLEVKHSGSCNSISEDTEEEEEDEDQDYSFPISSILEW

[6] = target: Fibroblast growth factor 2 (Homo sapiens) (UniProt P09038); assay: FGF2 binders on small-molecule microarrays, primary screen, biochemical, small-molecule microarray, 635/667 nm fluorescence (AID 1133); conditions: small-molecule microarray binding, FGF2, fluorescence 635/667; higher = more signal
Sequence of Fibroblast growth factor 2 (Homo sapiens) (P09038 whole entry, looked up): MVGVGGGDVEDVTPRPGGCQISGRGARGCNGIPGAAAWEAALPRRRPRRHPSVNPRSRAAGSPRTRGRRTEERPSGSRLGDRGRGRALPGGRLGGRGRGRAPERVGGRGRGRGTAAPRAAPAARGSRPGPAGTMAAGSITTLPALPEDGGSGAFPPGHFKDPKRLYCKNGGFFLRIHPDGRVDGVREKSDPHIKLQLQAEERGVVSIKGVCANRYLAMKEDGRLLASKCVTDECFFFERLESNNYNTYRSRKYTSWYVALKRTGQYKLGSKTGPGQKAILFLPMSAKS

[7] = mitochondrial membrane potential change in A549 cells, profiling panel, cell-based, JC-1 fluorescence, basal, 24 h, 100 nL (AID 1138); conditions: higher = more signal;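 note: A549 lung adenocarcinoma cells under basal conditions with no added stimulus; test concentration not given here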
Lefty1 = Lefty1 binders on small-molecule microarrays, primary screen, biochemical, small-molecule microarray, 635/667 nm fluorescence (AID 1139); conditions: small-molecule microarray binding, fluorescence 635/667; higher = more signal
[8] = test system: wheat germ agglutinin (Triticum aestivum), Alexa647-labelled; assay: wheat germ agglutinin binders on compound microarrays, profiling panel, artefact control for SMM control-protein annotation, biochemical, small-molecule microarray, 635/667 nm fluorescence (AID 1140); conditions: WGA-A647 binding, 635 nm fluorescence, higher = more signal;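 note: score merges 667 nm feature emission with signal to noise over triplicate slides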
[9] = target: Luciferin 4-monooxygenase (Photinus pyralis) (UniProt P08659); assay: firefly luciferase enzyme inhibitors, primary screen, biochemical, luminescence, purified enzyme, 2006 set (AID 1141); conditions: SteadyGlo luminescence, 30 min, higher = more signal, called active from +8 up or from −8 down;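 note: cell-free assay with purified firefly luciferase at 100 ng per well in PBS; test concentration not given here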
Sequence of Luciferin 4-monooxygenase (Photinus pyralis) (P08659 whole entry, looked up): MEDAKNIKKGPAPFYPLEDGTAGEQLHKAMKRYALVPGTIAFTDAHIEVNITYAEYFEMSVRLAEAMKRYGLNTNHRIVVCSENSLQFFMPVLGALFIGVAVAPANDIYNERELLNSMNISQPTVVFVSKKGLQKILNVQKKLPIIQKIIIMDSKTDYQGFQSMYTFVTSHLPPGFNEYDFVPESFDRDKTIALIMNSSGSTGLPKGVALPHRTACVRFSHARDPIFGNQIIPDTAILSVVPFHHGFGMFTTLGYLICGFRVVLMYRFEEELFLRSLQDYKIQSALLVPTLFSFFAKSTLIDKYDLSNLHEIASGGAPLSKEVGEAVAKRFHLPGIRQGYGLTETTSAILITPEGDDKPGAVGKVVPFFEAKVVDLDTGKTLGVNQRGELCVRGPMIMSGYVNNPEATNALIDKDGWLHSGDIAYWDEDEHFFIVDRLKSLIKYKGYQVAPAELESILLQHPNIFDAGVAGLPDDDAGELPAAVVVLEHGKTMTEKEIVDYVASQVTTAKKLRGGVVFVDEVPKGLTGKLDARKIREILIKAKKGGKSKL

[10] = test system: Wnt5a (protein binding on small-molecule microarray); assay: Wnt5a binders on small-molecule microarray, primary screen, biophysical, 635/667 nm fluorescence (AID 1142); conditions: 635 nm fluorescence, higher = more signal;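 note: fluorescence read at 667 nm with signal to noise per printed feature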
[11] = cell viability in Huh7 cells, primary screen, cytotoxicity control for HCV replication inhibitor project, CellTiter-Glo luminescence, basal, 48 h (AID 1143); conditions: Huh7 HCV replicon, higher = more signal, called active from +8 up or from −8 down;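 note: Huh7 hepatoma cells carrying a hepatitis C replication reporter with no stimulus; test concentration not given here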
[12] = P. aeruginosa biofilm formation inhibitors, primary screen, PAO1 strain, BacTiter-Glo luminescence, LB-PBS (AID 1144); conditions: 12 h, higher = more signal
[13] = CREB reporter modulators without forskolin, primary screen, cell-based, PC12, CRE-LacZ reporter, unstimulated (AID 1145); conditions: no forskolin, luminescence, 4.5 h, higher = more signal, called active from +8 up or from −8 down
[14] = CREB reporter modulators under forskolin, primary screen, cell-based, PC12, CRE-LacZ reporter, forskolin-stimulated (AID 1146); conditions: luminescence, 4.5 h, higher = more signal, called active from +8 up or from −8 down;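 note: PC12 cells with 6xCRE LacZ reporter stimulated by forskolin 10 µM; beta-galactosidase reporter signal reflecting CREB driven transcription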
[15] = target: Streptavidin (Streptomyces avidinii) (UniProt P22629); assay: streptavidin binders on small-molecule microarray, primary screen, artefact control for SMM compound annotation, biophysical, 635/667 nm fluorescence (AID 1147); conditions: streptavidin binding, higher = more signal;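 note: signal reflects streptavidin binding to arrayed compounds as a control protein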
Sequence of Streptavidin (Streptomyces avidinii) (P22629 whole entry, looked up): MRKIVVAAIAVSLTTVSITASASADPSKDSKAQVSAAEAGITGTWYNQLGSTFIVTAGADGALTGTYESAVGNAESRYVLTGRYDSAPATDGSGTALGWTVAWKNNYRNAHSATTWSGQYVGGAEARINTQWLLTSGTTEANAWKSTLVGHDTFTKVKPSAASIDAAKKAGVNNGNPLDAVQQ

[16] = small-molecule binders of probe aInhba, primary screen, biochemical, small-molecule microarray, 635/667 nm fluorescence (AID 1148); conditions: higher = more signal;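 note: score merges 667nm spot fluorescence with signal-to-noise for antibody binding to printed compounds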
Torsin-1A (Homo sapiens) [17] = target: Torsin-1A (Homo sapiens) (UniProt O14656); assay: torsin A binders from cell lysate, primary screen, small-molecule microarray, wild-type, 635/667 nm (AID 1149); conditions: COS7 hTOR1A-WT lysate, 635 nm fluorescence, higher = more signal
Sequence of Torsin-1A (Homo sapiens) (O14656 whole entry, looked up): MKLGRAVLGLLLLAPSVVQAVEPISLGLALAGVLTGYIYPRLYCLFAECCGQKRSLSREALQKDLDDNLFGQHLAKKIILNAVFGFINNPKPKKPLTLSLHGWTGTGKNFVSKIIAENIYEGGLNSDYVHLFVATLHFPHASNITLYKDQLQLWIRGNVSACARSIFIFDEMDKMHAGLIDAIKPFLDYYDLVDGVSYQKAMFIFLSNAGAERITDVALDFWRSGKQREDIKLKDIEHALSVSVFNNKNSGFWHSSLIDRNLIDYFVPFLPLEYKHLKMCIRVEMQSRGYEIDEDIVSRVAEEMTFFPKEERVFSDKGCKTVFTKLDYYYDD

Torsin-1A (Homo sapiens) [18] = target: Torsin-1A (Homo sapiens) (UniProt O14656); assay: small-molecule binders of mutant TOR1A in lysate, primary screen, cell lysate, small-molecule microarray, COS7 lysate, 635/667 nm fluorescence (AID 1150); conditions: COS7 hTOR1A mutant lysate, 635 nm fluorescence, higher = more signal;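 note: score pools 667 nm emission and signal to noise measuring lysate protein binding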
[19] = test system: Sonic hedgehog protein (Shh); assay: small-molecule binders of Shh protein, primary screen, biochemical, small-molecule microarray, 635/667 nm fluorescence (AID 1151); conditions: small-molecule microarray binding, 635 nm fluorescence; higher = more signal;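 note: Shh protein binding to compounds spotted on small-molecule microarray slides; score combines spot fluorescence intensity with signal-to-noise across triplicate slides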

SMILES | composite z-score [1] | composite z-score [2] | composite z-score [3] | composite z-score [4] | composite z-score [5] | composite z-score [6] | z-score [7] | composite z-score (Lefty1) | composite z-score [8] | z-score [9] | composite z-score [10] | z-score [11] | z-score [12] | z-score [13] | z-score [14] | composite z-score [15] | composite z-score [16] | composite z-score (Torsin-1A (Homo sapiens) [17]) | composite z-score (Torsin-1A (Homo sapiens) [18]) | composite z-score [19]
Cn1cccc1C(O)C1C=CC2C(=O)NC(=O)C2N1Nc1ccc(Cl)cc1Cl (stereo not given) | 1.43 | 1.24 | 1.42 | 1.02 | 1.28 | 0.0937 | -0.13 | -0.207 | 1.15 | -1.4 (inactive) | 0.0792 | -0.316 (inactive) | -0.668 (inactive) | 0.812 (inactive) | 2.09 (inactive) | 1.37 | 0.374 | 0.887 | 1.05 | -0.269
COC(=O)[C@@]1(Cc2ccc(F)cc2)[C@H]2c3cc(C(=O)N4CCCC4)n(CCN4CNCC4=O)c3C[C@H]2CN1C(=O)c1ccccc1 | 2.44 | 1.24 | 0.922 | 1 | -0.0189 | -0.841 | -1.6 | -0.0252 | 1.01 | 2.51 (inactive) | 0.289 | -1.11 (inactive) | -0.917 (inactive) | 0.39 (inactive) | -1.08 (inactive) | 1.04 | 0.179 | 1.51 | 1.77 | -0.164
O=C1O[C@H](c2ccccc2)[C@H](c2ccccc2)N2[C@H]1[C@@H](C(=O)Nc1nc3ccccc3s1)[C@]1(C(=O)Nc3ccc(C#CC4(O)CCCCCC4)cc31)[C@H]2c1ccccc1OCCO | 1.41 | 1.2 | 0.193 | 0.943 | 1.3 | 0.903 | -2.19 | 1.16 | 0.742 | -0.62 (inactive) | 0.731 | -4.43 (inactive) | 0.0608 (inactive) | 0.346 (inactive) | 0.0053 (inactive) | 0.612 | 0.27 | 0.602 | 0.597 | 1.32
